# The whole screen tested about 310,000 compounds, of which about 14,000 (4.5%) showed an effect of 50% or more. The effect is printed as a negative number. This excerpt belongs to a sample that is enriched for strong results.
# Molecular target: human ether-à-go-go-related gene (hERG) potassium channel (human, UniProt Q12809)
# Test: primary screen, population patch clamp on CHO cells stably expressing hERG; higher = less effect of the substance
# 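Further: peak tail current of the secondary pulse compared with the same well before compound.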
# human ether-à-go-go-related gene (hERG) potassium channel, sequence (Q12809 whole entry, looked up): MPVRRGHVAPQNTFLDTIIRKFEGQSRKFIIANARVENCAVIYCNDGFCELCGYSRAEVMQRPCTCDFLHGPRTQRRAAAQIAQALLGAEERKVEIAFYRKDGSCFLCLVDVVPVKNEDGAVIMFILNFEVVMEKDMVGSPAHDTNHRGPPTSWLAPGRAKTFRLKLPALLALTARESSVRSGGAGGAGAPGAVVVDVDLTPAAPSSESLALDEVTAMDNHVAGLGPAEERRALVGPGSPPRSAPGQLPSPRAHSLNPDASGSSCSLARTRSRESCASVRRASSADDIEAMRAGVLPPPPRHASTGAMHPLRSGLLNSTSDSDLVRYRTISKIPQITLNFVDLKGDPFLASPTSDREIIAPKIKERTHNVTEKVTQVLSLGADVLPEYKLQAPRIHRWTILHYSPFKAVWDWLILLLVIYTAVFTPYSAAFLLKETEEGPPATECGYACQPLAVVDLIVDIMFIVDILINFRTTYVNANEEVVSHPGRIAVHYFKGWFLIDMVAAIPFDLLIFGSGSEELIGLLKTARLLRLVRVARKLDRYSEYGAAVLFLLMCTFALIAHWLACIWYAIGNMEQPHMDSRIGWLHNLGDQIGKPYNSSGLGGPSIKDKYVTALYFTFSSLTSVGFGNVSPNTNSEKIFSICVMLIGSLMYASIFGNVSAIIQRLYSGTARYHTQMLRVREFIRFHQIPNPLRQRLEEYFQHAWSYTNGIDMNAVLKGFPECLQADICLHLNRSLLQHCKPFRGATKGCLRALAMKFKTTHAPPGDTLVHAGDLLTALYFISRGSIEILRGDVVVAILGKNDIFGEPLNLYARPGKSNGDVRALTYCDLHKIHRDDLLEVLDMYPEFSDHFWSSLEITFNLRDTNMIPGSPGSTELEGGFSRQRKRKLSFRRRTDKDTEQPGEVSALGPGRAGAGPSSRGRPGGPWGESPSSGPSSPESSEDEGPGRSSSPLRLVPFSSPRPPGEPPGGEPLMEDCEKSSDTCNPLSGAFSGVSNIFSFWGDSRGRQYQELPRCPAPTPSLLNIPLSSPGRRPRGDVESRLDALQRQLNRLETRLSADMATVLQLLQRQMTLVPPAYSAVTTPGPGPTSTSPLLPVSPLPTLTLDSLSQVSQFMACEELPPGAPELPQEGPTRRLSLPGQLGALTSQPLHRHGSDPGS
row,Compound,"hERG current change (%, negative = inhibition) at 10uM"
1,CCCCn1c(O)c(C(CC)=NCc2cc(OC)cc(OC)c2)c(=O)[nH]c1=O,-13.8%
2,Cc1cccc(OCC(=O)N2CCN(c3nnc(-c4ccccc4)c4ccccc34)CC2)c1,-69.7%
3,O=C(NC1=NCCS1)C1CCN(S(=O)(=O)c2ccccc2C(F)(F)F)CC1,6.92%
4,Cc1ccccc1CCN1CCCC(CN(C)CC(C)(C)C)C1 (centres unmarked),8.88%
5,C/C(CC(=O)Nc1ccc2ccccc2c1)=N\NC(=O)c1ccc(O)c(O)c1,-6.73%
6,Cc1ccc(S(=O)(=O)Nc2ccc(C(=O)N3CCCC3)cc2)cc1,-0.474%
7,O=C(NCC(c1ccco1)N1CCc2ccccc2C1)C(=O)Nc1cc(F)ccc1F (centres unmarked),-52.3%
8,CC1CCN(C(=O)c2cccc(S(=O)(=O)N3CCN(c4ccccc4)CC3)c2)CC1,2.41%
9,CCCc1cc(NCCCN(C)C)n2c(nc3ccccc32)c1C#N,0.382%
10,COc1c(O)ccc(/C=N/NC(=O)c2ccc3c(c2)OCCO3)c1[N+](=O)[O-],7.36%
11,CCOC(=O)C1=C(CC)Nc2ccccc2N=C1NC(=O)c1oc2ccccc2c1C,12.6%
12,CCCNC(=O)c1oc2ccc3c(c2c1C)C=CC(C)(C)O3,0.704%
13,CCOc1ccc(C2C(C#N)=C(N)N3C(=C2C#N)Sc2ccccc23)cc1 (centres unmarked),9.5%
14,O=C(Cc1ccccc1)NN1C(=O)c2ccccc2C1=O,-9.37%
15,CCOc1ccc(NC(=O)CN2CCN(CC(=O)Nc3ccc(OC)cc3OC)CC2)cc1,-74.2%
16,O=C(CSc1nnnn1-c1cccnc1)NCc1cccs1,9.62%
17,CN(CC(=O)Nc1ccccc1Br)C(=O)CN(C)C1CCCCC1,7.12%
18,CCC(NC(=O)C1CCCO1)c1ccccc1 (centres unmarked),22.8%
19,COc1ccccc1NC(=O)CN1CCN(CC(=O)Nc2ccc3c(c2)OCO3)CC1,-72%
20,COc1cccc(C(=O)OCCN2C(=O)c3ccccc3C2=O)c1OC,4.5%

row,Compound,"hERG current change (%, negative = inhibition) at 10uM"
1,COc1cc(NC(=O)c2ccnc(N)c2)cc(C(=O)Nc2cccc(C(F)(F)F)c2)c1,-31.3%
2,Cc1ccccc1-n1ncc2c1CC(C)(C)CC2NC(=O)CCN1Cc2ccccc2C1=O (centres unmarked),-3.54%
3,CCc1ccc(CNc2ccc3c(c2)ncn3CC)cc1,-19.7%
4,CCCCOc1ccc(C2=CSC3=NCCN23)cc1[N+](=O)[O-],-71%
5,Cc1ccc(S(=O)(=O)NCCCn2ccnc2)cc1C(=O)NC(C)C,-1.56%
6,CC(C)(C)n1nnnc1C(c1ccc2ncccc2c1)N1CCSCC1 (centres unmarked),-18.1%
7,CCOc1ccccc1OCC(=O)Nc1ccccc1C(=O)NC1CC1,3.61%
8,OCCC1CN(Cc2cccc(C(F)(F)F)c2)CCN1Cc1ccccc1 (centres unmarked),-46.2%
9,O=C(NC(Cc1c[nH]c2ccccc12)C(=O)O)/C(=C\c1ccc2c(c1)OCO2)NC(=O)c1ccccc1 (centres unmarked),-7.13%
10,Cc1nc(Nc2ccc3c(c2)OCCO3)c2c(C)c(C)sc2n1,-18.5%
11,CN1CCN(c2ccc(-c3ccnn3C(=O)Nc3ccccc3)cc2)CC1,-11.5%
12,CCOc1ccccc1C1CC(=O)Nc2c1c(=O)n(C)c(=O)n2C (centres unmarked),7.34%
13,Cc1ccc(C(=O)NC(=S)Nc2ccc(N3CCN(C(=O)c4ccco4)CC3)cc2)cc1,17.1%
14,CN1CCC(=O)N(CCSc2ccccc2)CC1,-3.36%
15,CCCn1c(SCCC(=O)O)nc2ccccc21,8.62%
16,O=C(Nc1ccccc1)c1ccc(CN2CCC(Cc3ccccc3)CC2)cc1,14.7%
17,COc1ccc(N2CCN(Cc3nc(N)nc(N4CCCc5ccccc54)n3)CC2)cc1,-27.9%
18,Cc1c(-c2cc(C(=O)O)no2)cnn1C,32.4%
19,O=C(Nc1c(C(=O)N2CCN(c3ccccn3)CC2)oc2ccccc12)c1ccc([N+](=O)[O-])cc1,-51%
20,CCOc1cc(S(=O)(=O)N(CC)CC)ccc1Br,-11.8%

row,Compound,"hERG current change (%, negative = inhibition) at 10uM"
1,CCOCCNC(=O)c1ccccc1C(=O)NCCOCC,-11.1%
2,CN(C1CCCCC1)S(=O)(=O)c1ccccc1,-7.01%
3,CCSC(=S)c1c(C)[nH]n(-c2ccccc2)c1=O,12.9%
4,CC(C)OC(=O)c1c2c(n3ccccc13)C(=O)c1ccccc1C2=O,5.73%
5,Cc1cc2c(cc1C)N(Cc1ccccc1)C1=NCCCN12.Cl,-72.3%
6,COCCCNC(=S)N1CCN(c2ccc([N+](=O)[O-])cc2)CC1,-68%
7,CC1CC(C)CN(c2nc(NCc3ccco3)nc(N)c2[N+](=O)[O-])C1 (centres unmarked),-27.4%
8,O=[N+]([O-])c1ccccc1N/N=C1\CC2CC=CC12 (centres unmarked),46.5%
9,C=CCN1C(=O)CSc2ccc(C(=O)NCc3ccc(F)cc3)cc21,-21.3%
10,CCN(CC)CC(=O)c1c(N)n(Cc2ccccc2)c(=O)n(C)c1=O,-2.27%
11,O=C(C[n+]1cc(-c2ccc(Br)cc2)n2c1CCCCC2)c1ccccc1.[Br-],-9.11%
12,N#Cc1cccc(C(c2nnnn2CCc2ccccc2)N2CCN(C3CCCCC3)CC2)c1 (centres unmarked),-61%
13,O=C(NNC(=S)NCc1ccc(Cl)cc1)c1ccc2c(c1)OCO2,6.73%
14,CCOC(=O)c1c(-c2ccccc2)csc1NC(=S)NC,-3.27%
15,COc1ccc(/C=N/NC2=NCCCCC2)cc1,-43.7%
16,Cc1ccc(-n2nc3c(N4CCC(C(=O)N5CCCCCC5)CC4)nnc(C)c3c2C)cc1,-68.7%
17,CCOC(=O)CSc1nc2ccccc2c(=O)n1-c1ccc(C)cn1,0.327%
18,COCCCN1C(=O)c2ccc(C(=O)O)cc2C1=O,-0.568%
19,CC(C(=O)N(C)C1CCCCC1)N1CCC(C(N)=O)CC1 (centres unmarked),25%
